# Compound activity from PubChem.
# IDE exosite FP: displaces the probe from the exo-site of human IDE | AID 1259349 | purified IDE, FL-6b probe fluorescence polarization; hits give low values | P14735 | 6.3% of 17,000 active | z-score at 20 µM;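 active = z-score of -3 or lower, meaning strong loss of probe binding signal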;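 also: His-tagged human IDE residues 42-1019 made in E. coli with 30 nM FL-6b probe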
# Target sequence (P14735 42-1019 limits assumed): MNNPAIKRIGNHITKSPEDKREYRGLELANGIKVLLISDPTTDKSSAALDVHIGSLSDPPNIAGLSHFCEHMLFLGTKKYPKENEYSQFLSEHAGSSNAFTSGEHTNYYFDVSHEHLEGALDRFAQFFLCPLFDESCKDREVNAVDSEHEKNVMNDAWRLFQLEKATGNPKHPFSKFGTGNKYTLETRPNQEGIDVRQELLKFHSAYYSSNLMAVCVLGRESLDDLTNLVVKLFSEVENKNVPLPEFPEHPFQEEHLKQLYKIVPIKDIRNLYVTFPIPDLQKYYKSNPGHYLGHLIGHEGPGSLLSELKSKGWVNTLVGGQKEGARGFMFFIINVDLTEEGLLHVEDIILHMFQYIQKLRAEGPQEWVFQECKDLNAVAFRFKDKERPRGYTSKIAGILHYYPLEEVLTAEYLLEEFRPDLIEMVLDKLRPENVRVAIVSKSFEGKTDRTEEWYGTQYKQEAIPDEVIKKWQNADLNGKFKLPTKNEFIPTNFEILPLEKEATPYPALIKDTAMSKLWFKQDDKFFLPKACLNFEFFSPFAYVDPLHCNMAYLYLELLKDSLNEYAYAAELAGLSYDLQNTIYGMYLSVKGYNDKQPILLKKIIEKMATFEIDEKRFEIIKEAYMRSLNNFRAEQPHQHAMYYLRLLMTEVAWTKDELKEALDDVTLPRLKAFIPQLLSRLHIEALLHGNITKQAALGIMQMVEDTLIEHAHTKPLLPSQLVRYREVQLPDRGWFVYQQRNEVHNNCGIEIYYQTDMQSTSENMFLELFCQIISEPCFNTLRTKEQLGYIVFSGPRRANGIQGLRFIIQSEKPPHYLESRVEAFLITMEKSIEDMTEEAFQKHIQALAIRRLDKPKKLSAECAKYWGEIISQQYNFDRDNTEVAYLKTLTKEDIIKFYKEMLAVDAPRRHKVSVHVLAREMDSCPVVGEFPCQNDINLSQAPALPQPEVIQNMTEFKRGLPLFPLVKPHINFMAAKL
# * = called active by the depositor; ! = not confirmed by another sample. This is one part of a sample in which hits are shown more often than they occur.
SMILES,IDE exosite FP
COc1cccc(-c2ccc([C@@H]3[C@H](CO)N4CCCCN(S(=O)(=O)c5cccs5)C[C@@H]34)cc2)c1,-6*
O=S(=O)(c1ccccc1)N1CCCCN2[C@H](CO)[C@H](c3ccc(C#Cc4cccnc4)cc3)[C@H]2C1,3.9
OC[C@H]1[C@@H](c2ccc(C#Cc3ccccc3F)cc2)[C@@H]2CN(Cc3cncnc3)CCCCN12,-15*
COCC(=O)N1[C@H](C#N)[C@@H](c2ccccc2C2=CCCCC2)[C@@H]1CO,4.7
CC(C)CC#Cc1ccc([C@H]2[C@H]3CN(C(=O)NC(C)C)CC(=O)N3[C@H]2CO)cc1,-1.1
Cc1cccc(-c2ccc([C@H]3[C@H](CO)N4C(=O)CN(C(=O)c5ccccc5)C[C@@H]34)cc2)c1,-7.4*
O=C(Cc1ccncc1)N1CC(=O)N2[C@H](C1)[C@@H](c1ccc(Br)cc1)[C@@H]2CO,-0.58
O=C(c1cnccn1)N1CC(=O)N2[C@H](CO)[C@H](c3ccc(C#CCC4CCCC4)cc3)[C@@H]2C1,4.3
Cn1cnc(S(=O)(=O)N2CCCCN3[C@H](C2)[C@H](c2ccc(C4=CCCCC4)cc2)[C@@H]3CO)c1,0.24
COc1ccccc1-c1ccccc1[C@@H]1[C@@H](C#N)N(C(=O)C2CCC2)[C@H]1CO,3.9
COc1ccc(NC(=O)N2CCCCN3[C@H](CO)[C@@H](c4ccc(-c5ccccc5C)cc4)[C@H]3C2)cc1,-1.1
CC(=O)N1CC(=O)N2[C@H](C1)[C@H](c1ccc(-c3ccc(C)cc3)cc1)[C@@H]2CO,0.6
CN1C(=O)c2cc(NC(=O)c3cscn3)ccc2OC[C@@H]2O[C@@H](CC(=O)N3CCOCC3)CC[C@@H]21,-0.18
O=S(=O)(Cc1ccccc1)N1CCCCN2[C@H](C1)[C@H](c1ccc(C#Cc3ccccc3)cc1)[C@@H]2CO,5.9
O=C(Cc1ccccn1)N1CC(=O)N2[C@H](CO)[C@@H](c3ccc(C#CC4CCCCC4)cc3)[C@@H]2C1,0.048
O=C(CCN1CCCCC1)N[C@@H]1CC[C@H](CC(=O)N2CCC(Cc3ccccc3)CC2)O[C@H]1CO,-0.32
COCC(=O)N1CCCCN2[C@H](C1)[C@H](c1ccc(C#Cc3ccccc3)cc1)[C@@H]2CO,-10*
Cc1ccccc1-c1ccc([C@H]2[C@@H](CO)N3CCCCN(Cc4cccnc4)C[C@H]23)cc1,-11*
Cc1noc(C)c1S(=O)(=O)N(C)C[C@H]1OCCCC[C@H](C)Oc2ccc(NC(=O)CCC(F)(F)F)cc2C(=O)N([C@H](C)CO)C[C@@H]1C,2.2
CCc1sc(N2[C@H](C#N)[C@H](c3ccccc3-c3ccc(F)cc3)[C@@H]2CO)nc1C,0.51
O=C(CN1CCOCC1)N1CCCCN2[C@H](C1)[C@H](c1ccc(C#Cc3ccccc3F)cc1)[C@@H]2CO,-6.1*
C[C@H]1CN([C@@H](C)CO)C(=O)c2cccc(NC(=O)c3ccncc3)c2O[C@H]1CN(C)Cc1ccc2c(c1)OCO2,0.53
CCC(=O)N1CCCCN2[C@@H](CO)[C@@H](c3ccc(C#Cc4cccnc4)cc3)[C@@H]2C1,-3.1*
CN(C)CC#Cc1ccc([C@H]2[C@@H](CO)N3CCCCN(C(=O)NC4CCCC4)C[C@@H]23)cc1,1.6
C/C=C/c1ccc([C@H]2[C@H](CO)N3C(=O)CN(C(=O)Cc4cccnc4)C[C@@H]23)cc1,2.1
SMILES,IDE exosite FP
O=C(Cc1ccccn1)N1CC(=O)N2[C@H](C1)[C@@H](c1ccc(-c3ccc(F)cc3)cc1)[C@@H]2CO,1.9
COc1cccc(-c2ccc([C@H]3[C@H]4CN(C(=O)c5ccc6c(c5)OCO6)CCCCN4[C@H]3CO)cc2)c1,1.3
COc1ccccc1-c1ccc(C2[C@@H]3CN(S(=O)(=O)c4ccc(F)cc4)C[C@H]2N3)cc1 (stereo partly drawn),-3.1*!
Cc1cccc(S(=O)(=O)N2CCCCN3[C@H](CO)[C@H](c4ccc(C#C[C@H](C)O)cc4)[C@H]3C2)c1,1.7
O=C(C[C@@H]1CC[C@@H]2NC[C@H](O)COC[C@H]2O1)Nc1ccc(-c2ccccc2)cc1,-2.2
CCCNC(=O)N1CC(=O)N2[C@@H](CO)[C@H](c3ccc(-c4ccc(F)cc4)cc3)[C@@H]2C1,-2.7
O=C(NC1CCCC1)N1CCCCN2[C@@H](CO)[C@H](c3ccc(-c4cncnc4)cc3)[C@@H]2C1,1.9
COCC(=O)N(C)C[C@@H]1[C@@H](c2ccc(-c3cccnc3)cc2)[C@H](CO)N1C(C)=O,0.011
COCC(=O)Nc1ccc2c(c1)C(=O)N(C)[C@@H]1CC[C@H](CC(=O)NCCCN(C)C)O[C@H]1CO2,-3.3*
CO[C@@H]1CN(C)C(=O)c2cc(NC(=O)Nc3cccc(Cl)c3)ccc2OC[C@H](C)N(C(=O)Nc2c(C)noc2C)C[C@@H]1C,0.72
CCC(=O)N1CC(=O)N2[C@@H](CO)[C@H](c3ccc(C#CC4CCCCC4)cc3)[C@@H]2C1,3.6
Cc1ccccc1-c1ccc([C@H]2[C@H](CO)N3C(=O)CN(S(C)(=O)=O)C[C@@H]23)cc1,-1.4
O=C(C1CCC1)N1C[C@@H]2N[C@H](C1)C2c1ccc(/C=C/c2ccccc2)cc1 (stereo partly drawn),-1.7
CN1CCCCN2[C@H](CO)[C@H](c3ccc(C#Cc4ccccc4F)cc3)[C@H]2C1,-4.5*
COc1ccccc1NC(=O)N1CCCCN2[C@H](C1)[C@H](c1ccc(-c3ccc(C)cc3)cc1)[C@@H]2CO,1.2
COc1ccc(-c2ccc([C@H]3[C@@H](CO)N4C(=O)CN(C(=O)C5CC5)C[C@@H]34)cc2)cc1,-0.095
COc1ccccc1C#Cc1ccc([C@H]2[C@@H](C#N)N(C(=O)C3CCC3)[C@@H]2CO)cc1,-7.8*
COc1cccc(C#Cc2ccc([C@H]3[C@@H](CO)N4C(=O)CN(C(=O)c5ccccc5)C[C@@H]34)cc2)c1,0.74
COc1ccccc1-c1ccc([C@H]2[C@@H](CO)N(C(=O)NC3CCCCC3)[C@H]2C#N)cc1,-6.9*
COc1cccc(-c2ccc(C3[C@@H]4CN(S(=O)(=O)c5ccccc5C)C[C@H]3N4)cc2)c1 (stereo partly drawn),-1.6
Cc1ccccc1-c1ccc([C@H]2[C@H](CO)N3CCCCN(C(=O)Nc4ccccc4)C[C@@H]23)cc1,-3.9*
C[C@@H]1CN([C@H](C)CO)C(=O)c2cc(N(C)C)ccc2O[C@H]1CN(C)Cc1ccc(Oc2ccccc2)cc1,-0.23
O=C(C1CCCCC1)N1CC(=O)N2[C@H](C1)[C@@H](c1ccc(-c3ccccc3F)cc1)[C@@H]2CO,-2.7
OC[C@H]1[C@H](c2ccc(-c3ccccc3F)cc2)[C@H]2CN(Cc3ccncc3)CCCCN21,-3.3*
C[C@H]1CCCCO[C@H](CN(C)C(=O)c2ccncc2)[C@@H](C)CN([C@@H](C)CO)C(=O)c2cc(NS(=O)(=O)c3cccs3)ccc2O1,0.086
O=C(c1ccc(F)cc1)N1C[C@@H]2N[C@H](C1)C2c1ccc(-c2cccnc2)cc1 (stereo partly drawn),-0.19
N#C[C@H]1[C@H](c2ccc(C#CC3CCCC3)cc2)[C@@H](CO)N1C(=O)Cc1ccccn1,-0.7
COCC(=O)N1CCCCN2[C@@H](CO)[C@H](c3ccc(C#Cc4ccccc4)cc3)[C@@H]2C1,-11*
COc1cccc(C#Cc2ccc([C@@H]3[C@@H](C#N)N(C(=O)C4CCC4)[C@H]3CO)cc2)c1,1.5
